# Reference: PubChem BioAssay (NCI)
# The panel holds about 79,000 compounds, 15% with a hit somewhere; the sample as a whole holds those more often. Values without a mark were called inactive. Calls of active or inactive are those of the source. No stated cut-off is given here; in the data, active means growth inhibition above about 70%; inactive means the rest.
# Assays:
# [1] = NCI Yeast Anticancer Drug Screen. Data for the rad50 strain (AID 155);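 further: 0% = growth of vehicle-only cultures of the same strain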; settings: S. cerevisiae rad50 strain growth inhibition; at 50.0 µM; hits give high values
# In short: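 Inhibition values express reduced yeast growth in compound-treated cultures relative to vehicle-treated controls.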
# [2] = NCI Yeast Anticancer Drug Screen. Data for the mec2-1 strain (AID 157); settings: S. cerevisiae mec2-1 strain, at 50.0 µM, hits give high values
# In short: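 Yeast mec2-1 mutant treated with compound. Readout: growth inhibition vs vehicle controls.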
# [3] = NCI Yeast Anticancer Drug Screen. Data for the sgs1 mgt1 strain (AID 161);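 further: 0% = growth of cultures given vehicle only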; settings: S. cerevisiae sgs1 mgt1 strain, at 50.0 µM, hits give high values
# In short: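 Inhibition of yeast growth, normalised to vehicle-treated controls, is reported for a strain bearing genetic alterations in DNA damage repair.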
# [4] = NCI Yeast Anticancer Drug Screen. Data for the cln2 rad14 strain (AID 165);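 further: 0% = growth equal to vehicle treated cultures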; settings: S. cerevisiae cln2 rad14 strain, at 50.0 µM, hits give high values
# In short: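 cln2 rad14 yeast strain; compound exposure; growth inhibition read vs vehicle controls.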
# [5] = NCI Yeast Anticancer Drug Screen. Data for the bub3 strain (AID 167); settings: S. cerevisiae bub3 mutant strain, at 50.0 µM, hits give high values
# In short: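 Steps: expose the mutant yeast strain to compound; grow alongside vehicle-treated cultures; measure growth; express inhibition against the vehicle cultures.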
# [6] = NCI Yeast Anticancer Drug Screen. Data for the mlh1 rad18 strain (AID 175); settings: S. cerevisiae mlh1 rad18 strain growth inhibition; at 50.0 µM; hits give high values
# In short: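 Yeast w/ defined DNA-repair lesions; compound exposure; growth vs vehicle controls → % inhibition.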
Structure (SMILES),growth inhibition [1],growth inhibition [2] [%],growth inhibition [3],growth inhibition [4] [%],growth inhibition [5],growth inhibition [6]
CS(=O)(=O)OC1COC(c2ccccc2)OC1C1OC(c2ccccc2)OCC1OS(C)(=O)=O (stereo not drawn),-26.7%,-3.85,-31.9%,-4,-0.9%,-7.25%
O=C(CCN1CCCCC1)c1cc(Cl)ccc1Cl,88.4% (active),68.4,93.1% (active),62.5,91% (active),80.2% (active)
N#CCCSc1nnc(N)s1,-7.85%,-7.9,-8.65%,16.9,-2.95%,-14.8%
C[N+](C)=c1ccc2nc3ccc(N)cc3sc-2c1,-84.8%,-59.5,-43.6%,-66.7,-79.8%,-76.8%
COc1cc(C(=O)O)c(Br)c(OC)c1OC,-1.55%,20.1,2.55%,-12.7,42.9%,1%
CNc1ccccc1C(=O)N/N=C/c1ccc(O)c(OC)c1,3%,5.65,0.85%,2.55,37.4%,-19.6%
O=C1c2ccccc2Cc2ccc(O)cc21,47.1%,21.3,11.1%,10.3,11.8%,10.8%
COC(=O)C(NC(=O)c1ccccc1)C(C)=O (stereo not drawn),9.5%,-0.7,-3.4%,-35.4,-16.9%,10%
C[N+](C)(C)CCCCCc1c2nc(c(CCCCC[N+](C)(C)C)c3ccc([nH]3)c(CCCCC[N+](C)(C)C)c3ccc([nH]3)c(CCCCC[N+](C)(C)C)c3nc1C=C3)C=C2,19.6%,3.85,10%,3.8,26.4%,85.2% (active)
O=C(Cc1ccccc1)N(C(=O)c1ccccc1)c1ccccc1,8.9%,14.5,10.8%,9.1,24.1%,15.7%
OCCN1OCCCC1c1ccccc1 (stereo not drawn),-0.75%,-14.3,1.2%,-28.1,-31.2%,0.1%
CC(C)C1CSC2N1C(=O)C2(OCc1ccccc1)C1CC1 (stereo not drawn),3.3%,-22.4,-3.2%,-16.2,-20.1%,9.1%
N#CC(C#N)=C(N)/C(C#N)=C/c1ccc(O)c(O)c1,-14.2%,-4.9,-5.25%,3.7,2.4%,6.85%
S=C1SC(=Nc2ccccc2)C(=Nc2ccccc2)N1c1ccc2ccccc2c1,8.2%,8.75,28.5%,12.8,27.9%,24.1%
CC(O)C(NC(=O)Nc1ncnc2nc[nH]c12)C(=O)O (stereo not drawn),8.8%,4.3,-2%,7.75,-14.2%,16.9%
Cc1cc(N(CCC#N)CCC#N)ccc1C=Nc1ccc(C(=O)NN2C(=O)/C(=C/c3ccc(N(CCC#N)CCC#N)cc3)N=C2c2cc([N+](=O)[O-])ccc2Cl)cc1,17.9%,10.1,2.6%,24,4.7%,7.8%
N#C/C(=C1/Sc2c(nc[nH]c2=O)N1c1ccccc1)c1nc2ccccc2[nH]1,-34.6%,-14.4,-51.9%,-8.1,-40%,-41.9%
CN(C(=O)C1C2c3ccccc3C(c3ccccc32)C1C(=O)N(C)c1ccccc1)c1ccccc1 (stereo not drawn),29.4%,1.3,22.4%,-39,1.1%,21.9%
